Data from PubChem BioAssay AID2326 (National Center for Advancing Translational Sciences (NCATS), 2010).
Hit rate of the full screen: of about 270,000 compounds, about 1,100 (0.41%) were called active. Another 3% or so got no clear call; they are omitted. Shown is part of a subset that was picked to be rich in actives. A number with no mark means an inactive call. Calls follow the shape of the full dose curve.

Experiment: qHTS Assay for Inhibitors of Influenza NS1 Protein Function; also: actives are rising curves; nearly all actives have a fitted effect of over 50% in size
Settings: series mostly up to 46.1 µM; activity, positive = more growth: at the top concentration
Source text: NIH Chemical Genomics Center [NCGC]
NIH Molecular Libraries Probe Centers Network [MLPCN]
Assay Submitter (PI): Daniel Engel
Influenza is a world-wide public health problem and emerging forms of the virus have the potential to cause a pandemic of equal or greater magnitude to the outbreaks recorded in 1918, 1957 or 1968. Vaccine development is proceeding and there also exist two classes of anti-influenza compounds. However these therapeutic modalities are neither fully effective nor widely enough available to fulfill global needs. In addition their potential usefulness against newly emergent strains is not known. Efforts are needed to develop novel agents against influenza virus, including broad-spectrum agents. Identification of small molecules that inhibit NS1 function either directly or by interfering with specific cellular pathways may be a key to increasing our defense against the virus.
We have miniaturized and optimized a cell based assay in which NS1 from influenza A is expressed in the budding yeast S. cerevisiae. NS1 is a multi-functional protein that counters the host innate immune response and facilitates viral versus cellular gene expression. Expression of NS1 causes a pronounced slow growth phenotype in yeast due to its intrinsic molecular activities. Small molecules that suppress the slow growth phenotype can be identified by a straightforward growth recovery assay using optical density (OD) as the measurement. The same yeast strain not expressing NS1 was used as positive control in the yeast growth recovery assay.
The yeast S. cerevisiae control and NS1 expressing cells were kindly supplied by laboratory of Dr. Daniel Engel, University of Virginia. Yeast starter cultures were stored in single use aliquots at -80C.
1. Yeast culture medium per liter: 1.2 g Yeast Nitrogen Base (w/out amino acids and Ammonium Sulphate), 5.0g Ammonium Sulphate, 0.77g -URA DO (drop-out) Supplement, adjust pH to 6.0. Adjust to 2% glucose prior to inoculating with yeast.
2. Yeast assay medium: 1.2 g Yeast Nitrogen Base (w/out amino acids and Ammonium Sulphate), 5.0g Ammonium Sulphate, 0.77g -URA DO (drop-out) Supplement, adjust pH to 6.0. Adjust to 2% D-galactose prior to inoculating with yeast.
1. Inoculate 100 mls of yeast culture medium with 1 ml of frozen yeast aliquote. Incubate overnight at 30C, 250RPM.
2. Harvest overnight culture at 4000 RPM and wash pellet with 15 mls H2O 3x.
3. Re-suspend washed pellet in 10 mls of yeast assay medium.
4. Prepare a 1:100 dilution of re-suspended culture in yeast assay medium.
5. Dispense 3.5 ul per well of reagents in step 4 in columns 2-48 in a black clear bottom 1536 well plate.
6. Dispense 3.5 ul per well of yeast assay medium in column 1 only.
7. Transfer 23 nl of compound per well.
8. Dispense 3.5 ul per well of yeast assay medium in columns 1-48.
9. Read plate using Viewlux protocol for optical density 600 (OD600) using excitation filter 600nm.
Potency is read from the fitted curve at half-maximal effect.

Row | Compound | activity, positive = more growth [%] | Potency
1 | Cn1c(NC(=O)c2ccccc2)nc2ccccc21 | -89.1 | 
2 | CCc1ccc(C(=O)OCC(=O)Nc2cccc(S(=O)(=O)NC3=NCCCCC3)c2)cc1 | -22 | 
3 | CC(C(=O)NC1CCCCC1)N1C(=O)c2cccc3cccc1c23 (stereo not drawn) | 4.31 | 
4 | COc1ccc2[nH]c(C(=O)N/N=C/c3cc(OC)c(OC)c(OC)c3)cc2c1 | -2.63 | 
5 | CN(C)S(=O)(=O)N1CCC(Oc2cccc(C(=O)NCCCC3CCCC3)c2)CC1 | -0.22 | 
6 | CC(=O)c1cccc(OCc2cc(C(=O)NC(C)Cc3cccnc3)no2)c1 (stereo not drawn) | 1.99 | 
7 | Cc1cccc(NC(=S)NCCc2ccc(Cl)cc2)c1C | -49.7 | 
8 | Cc1cccc(NC(=O)c2ccc3c(=O)n(CC4CCCO4)c(=S)[nH]c3c2)c1 (stereo not drawn) | -0.15 | 
9 | Cc1ccc(NS(=O)(=O)c2ccc(-c3coc(C)n3)cc2)c(C)c1 | 4.83 | 
10 | Cc1cccc(C(=O)NC(=S)N(C)C2CCCCC2)c1 | -54.8 | 
11 | O=C(Nc1ccc(N2CCN(C(=O)c3ccccc3)CC2)c(Cl)c1)c1cccnc1 | -2.87 | 
12 | COc1cc2c(cc1NC(=O)CN1CCN(S(=O)(=O)c3ccc(F)cc3)CC1)oc1ccccc12 |  | 5.62 µM (active)
13 | COc1ccc(-n2c(C)cc(C(=O)CSc3nnc(-c4cccs4)o3)c2C)cc1 |  | 11.2 µM (active)
14 | COc1ccccc1NC(=O)CN1CCN(S(=O)(=O)c2ccc(Br)cc2)CC1 | -5.14 | 
15 | O=C(CCS(=O)(=O)c1ccccc1)Nc1nc2c(s1)CCCC2 | -11.9 | 
16 | O=[N+]([O-])c1ccc2c(c1)Nc1nc3ccccc3nc1N2 | -62.4 | 
17 | Cc1c(C)n(Cc2ccc(Cl)cc2)c2ccc(C(=O)NCCCN3CCOCC3)cc12 | 2.54 | 
18 | COCCCNc1nc2c(-c3cccc(C)c3)nnn2c2ccc(Cl)cc12 | -31.8 | 
19 | COC(=O)CN1C(=O)C(C)(C)Oc2ccc(C(=O)Nc3cccc(OC)c3)cc21 | -9.9 | 
20 | Cc1cnc(NC(=O)c2ccc(Cl)nc2)s1 | -1.39 | 
21 | CC(CN1CCOCC1)OC(=O)c1ccc(C(C)(C)C)cc1 (stereo not drawn) | -23.1 | 
22 | C1=C(N2CCOCC2)/C(=C/c2nc3ccccc3[nH]2)CC1 |  | 3.98 µM (active)
23 | COc1ccc(C(=O)/C=C/c2cccnc2)c(OC)c1 | -15.2 | 
24 | O=C(CSc1ccc(-c2ccccn2)nn1)Nc1ccccc1 | -103 | 
25 | O=C(O)CC(Cn1cnnn1)c1ccccc1 (stereo not drawn) |  | 8.91 µM (active)
26 | Cc1cc(Br)ccc1NC(=S)NC1CCCC1 | -89.5 | 
27 | O=C(NC(=S)N1CCCCC1c1cccnc1)c1ccccc1 (stereo not drawn) | -11 | 

Row | Compound | activity, positive = more growth [%] | Potency
28 | O=C(CSc1nc2ccccc2c(=O)[nH]1)Nc1nc(-c2ccc(Br)cc2)cs1 | 13.7 | 
29 | OC(COc1ccc2ccccc2c1)CN1CCOCC1 (stereo not drawn) | 1.77 | 
30 | Cc1nonc1C1CCCN1C(=O)c1cc(COc2cccc(C(F)(F)F)c2)on1 (stereo not drawn) | 1.92 | 
31 | CC(C)(C)c1ccc(SCCc2ccncc2)cc1 | -39.6 | 
32 | CCOC(=O)c1ccccc1N1C(=O)C2Sc3[nH]c(=O)sc3C(/C=C/c3ccccc3)C2C1=O (stereo not drawn) | 27 | 
33 | COC(=O)[C@H](C)[C@H]1C[C@]1(C)[C@H](NC(=O)OCc1ccccc1)c1ccccc1 | -66.8 | 
34 | COc1ccc(C(=O)CC(=O)C(=O)Nc2cc([N+](=O)[O-])ccc2OC)cc1 | 8.6 | 
35 | Cc1ccc(CSc2nc(-c3ccccc3)c(C#N)c(=O)[nH]2)cc1 | 2.5 | 
36 | Cn1c(Cc2cccs2)nnc1SCC(=O)Nc1ccccc1 | 11.6 | 
37 | NS(=O)(=O)c1cccc(NC(=O)CSc2nc3ccccc3n2-c2ccccc2)c1 | 15.1 | 
38 | CC(C)OCC(O)CN1CCN(C(c2ccccc2)c2ccccc2)CC1 (stereo not drawn) | 0.765 | 
39 | O=C(Nc1ccccc1)c1ccc2c(c1)OCCCO2 | -89.8 | 
40 | O=C(Cc1cc(=O)[nH][nH]1)N/N=C/c1ccccc1[N+](=O)[O-] |  | 8.91 µM (active)
41 | CCc1ccc(OCC2c3cc(OC)c(OC)cc3CCN2C(C)=O)cc1 (stereo not drawn) | 5.89 | 
42 | CC(C(=O)O)N1C(=O)c2cccc3cccc1c23 (stereo not drawn) |  | 14.1 µM (active)
43 | CCCn1c(=N)n(CC(=O)c2ccc(Cl)c(Cl)c2)c2ccccc21 | -0.19 | 
44 | CCCOC1CCCN(C(=O)c2cc(COc3cncc(Cl)c3)on2)C1 (stereo not drawn) | -16.5 | 
45 | CCc1ccccc1S(=O)(=O)Cc1ccc(C(=O)NCCc2ccccc2)o1 | 5.46 | 
46 | CNC(=O)c1sc(Nc2ccc(OCc3ccccc3)cc2)nc1C | -6.93 | 
47 | O=C1/C(=C/c2ccc(F)cc2)SC(=S)N1CCCC(=O)N1CCCCC1CCO (stereo not drawn) | -51.5 | 
48 | CC1(C(=O)NNC(=S)NCC2CCCO2)CC1(Cl)Cl (stereo not drawn) | -1.43 | 
49 | COCc1nc2ccccc2n1Cc1ccccc1Br |  | 2.82 µM (active)
50 | Cc1nc(-c2ccc(Cl)cc2)sc1C(=O)NN |  | 3.55 µM (active)
51 | CC(C)(COC(=O)Nc1ccccc1)COC(=O)Nc1ccccc1 | -46.3 | 
52 | COCCCNC(=S)N1CCN(c2nc(-c3cccc(OC)c3)cs2)CC1 | 2.39 | 
53 | CN(CCO)c1ccc(/C=N/Nc2nncc3ccccc23)cc1 | -0.974 | 
